# Results from PubChem BioAssay (EPA / NIEHS).
# Activity calls are given as the source filed them. Rule for the calls: active = hit-call score of the fitted dose curve at least 0.9, where 1 is the maximum; inactive = score below 0.9.
# Target: Hypoxia-inducible factor 1-alpha (Homo sapiens) (UniProt Q16665)
# Test: ATG_HIF1a_CIS: Attagene CIS-FACTORIAL HepG2 Assay for human Hypoxia Inducible Factor 1 (HIF1A) (AID 2282951)
# Details: HepG2 Attagene cis-factorial HIF1a reporter transcription; actives raise or lower the signal
# How it was run: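 Activity is fitted in both directions relative to DMSO. Reporter transcripts are read by RT-PCR, fluorescent primer extension and capillary electrophoresis after 24 h chemical treatment. The cells are HepG2 carrying transiently transfected cis-element-driven reporter units responding to endogenous factors.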
# Chain of Hypoxia-inducible factor 1-alpha (Homo sapiens) (Q16665 whole entry, looked up): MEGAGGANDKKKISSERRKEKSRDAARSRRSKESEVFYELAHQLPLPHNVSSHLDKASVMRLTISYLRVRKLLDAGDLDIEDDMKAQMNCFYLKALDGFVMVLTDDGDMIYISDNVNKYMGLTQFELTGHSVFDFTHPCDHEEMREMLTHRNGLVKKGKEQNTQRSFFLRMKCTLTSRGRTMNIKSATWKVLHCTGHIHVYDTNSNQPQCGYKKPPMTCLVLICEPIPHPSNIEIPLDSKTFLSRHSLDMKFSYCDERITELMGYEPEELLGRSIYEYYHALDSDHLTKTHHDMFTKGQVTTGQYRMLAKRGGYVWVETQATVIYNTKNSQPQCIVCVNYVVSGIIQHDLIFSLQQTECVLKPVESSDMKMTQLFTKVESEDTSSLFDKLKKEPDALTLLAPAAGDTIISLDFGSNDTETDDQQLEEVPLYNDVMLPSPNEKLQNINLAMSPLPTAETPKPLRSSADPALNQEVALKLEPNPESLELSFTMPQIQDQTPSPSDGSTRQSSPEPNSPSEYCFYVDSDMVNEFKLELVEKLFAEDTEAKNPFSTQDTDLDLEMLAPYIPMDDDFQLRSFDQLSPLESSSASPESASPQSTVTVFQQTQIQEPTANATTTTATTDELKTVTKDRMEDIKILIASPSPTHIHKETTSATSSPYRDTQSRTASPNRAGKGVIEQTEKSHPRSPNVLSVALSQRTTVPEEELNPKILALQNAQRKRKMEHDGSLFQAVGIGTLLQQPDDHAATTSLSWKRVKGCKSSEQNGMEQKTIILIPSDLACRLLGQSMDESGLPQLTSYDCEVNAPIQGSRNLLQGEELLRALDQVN
row,Structure (SMILES),outcome
1,NC(N)=NC(N)=NCCc1ccccc1,inactive
2,CCC(=O)OC/C=C(\C)CCC=C(C)C,inactive
3,CCCCOC(=O)C(C)OC(=O)CCC (centres undefined),inactive
4,CCO[Si](CCC#N)(OCC)OCC,inactive
5,CC(=O)N(C)C,inactive
6,CCCCCCCCCO,inactive
7,O=C(O)CS,inactive
8,CC(C)(CO)CO,inactive
9,CCCCOCCOCCO,inactive
10,CC(C)Cc1ccccc1,inactive

# Target: Hepatocyte nuclear factor 6 (Homo sapiens) (UniProt Q9UBC0)
# Test: ATG_HNF6_CIS: Attagene CIS-FACTORIAL HepG2 Assay for human Hepatocyte Nuclear Factor 6 (HNF6) (AID 2282952)
# Details: HepG2 Attagene cis-factorial HNF6 reporter transcription; actives raise or lower the signal
# How it was run: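 Readout: fluorescent reporter-transcript fragments resolved by capillary electrophoresis after RT-PCR, reflecting endogenous factor activity in transfected HepG2. Exposure 24 h. Gain or loss of signal fitted bidirectionally against DMSO.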
# Chain of Hepatocyte nuclear factor 6 (Homo sapiens) (Q9UBC0 whole entry, looked up): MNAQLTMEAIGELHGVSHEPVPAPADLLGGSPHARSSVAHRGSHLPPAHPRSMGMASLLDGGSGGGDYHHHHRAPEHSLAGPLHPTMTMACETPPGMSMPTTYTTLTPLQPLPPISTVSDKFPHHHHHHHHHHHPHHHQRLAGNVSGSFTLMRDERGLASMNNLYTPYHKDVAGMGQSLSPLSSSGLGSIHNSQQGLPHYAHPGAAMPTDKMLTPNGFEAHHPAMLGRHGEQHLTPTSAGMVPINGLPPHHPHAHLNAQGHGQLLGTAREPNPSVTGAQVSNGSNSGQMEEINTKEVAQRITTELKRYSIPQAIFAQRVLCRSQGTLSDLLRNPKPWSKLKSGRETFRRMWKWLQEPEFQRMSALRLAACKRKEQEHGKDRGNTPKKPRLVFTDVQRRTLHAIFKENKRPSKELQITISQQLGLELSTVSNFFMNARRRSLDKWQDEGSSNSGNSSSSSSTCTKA
row,Structure (SMILES),outcome
1,CN1CCc2cccc3c2[C@H]1Cc1ccc(O)c(O)c1-3,inactive
2,C/C=C(\C)C(=O)OC/C=C(\C)CCC=C(C)C,inactive
3,S=c1[nH][nH]c(=S)s1,inactive
4,O=C1OC2(c3ccc(O)cc3Oc3cc(O)ccc32)c2ccccc21,inactive
5,CC(C)Cc1ccc(C(C)C(=O)O)cc1 (centres undefined),inactive
6,NC(=O)c1cnccn1,inactive
7,CC1=CC(C)C(C=O)C(C)C1 (centres undefined) (tested in a mixture with another compound),inactive
8,CC(C)(C)C1CCC(O)CC1 (centres undefined),inactive
9,O=S(=O)(O)CCCN1CCOCC1,inactive
10,C=C(C)C(=O)OCCC(C)OC(=O)C(=C)C (centres undefined),inactive
11,CC1=CC(O)CC(C)(C)C1 (centres undefined),inactive
12,CCC(=O)OCC=Cc1ccccc1,inactive
13,CCCCC1CCCCC(=O)O1 (centres undefined),inactive
14,CCOC(=O)COC(=O)c1ccccc1C(=O)OCC,inactive
15,Brc1cc(Br)cc(Br)c1,inactive
16,COc1ccc(OC)cc1,inactive
17,Nc1ccc(O)c(N)c1,inactive
18,CCCC1CCC(=O)CC1,inactive
19,N=C1N=C(N)c2ccccc21,inactive

# Target: Heat shock factor protein 1 (Homo sapiens) (UniProt Q00613)
# Test: ATG_HSE_CIS: Attagene CIS-FACTORIAL HepG2 Assay for human Heat Shock Transcription Factor 1 (HSE) (AID 2282953)
# Details: HepG2 HSE cis-reporter, Attagene RNA transcription; actives raise or lower the signal
# How it was run: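 HepG2 cells transiently transfected with multiple reporter transcription units under cis-regulatory promoter control, measuring endogenous transcription factor activity. After 24 h chemical exposure, reporter mRNA quantified by RT-PCR, fluorescent labelling, HpaI digestion and capillary electrophoresis; bidirectional fit versus DMSO.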
# Chain of Heat shock factor protein 1 (Homo sapiens) (Q00613 whole entry, looked up): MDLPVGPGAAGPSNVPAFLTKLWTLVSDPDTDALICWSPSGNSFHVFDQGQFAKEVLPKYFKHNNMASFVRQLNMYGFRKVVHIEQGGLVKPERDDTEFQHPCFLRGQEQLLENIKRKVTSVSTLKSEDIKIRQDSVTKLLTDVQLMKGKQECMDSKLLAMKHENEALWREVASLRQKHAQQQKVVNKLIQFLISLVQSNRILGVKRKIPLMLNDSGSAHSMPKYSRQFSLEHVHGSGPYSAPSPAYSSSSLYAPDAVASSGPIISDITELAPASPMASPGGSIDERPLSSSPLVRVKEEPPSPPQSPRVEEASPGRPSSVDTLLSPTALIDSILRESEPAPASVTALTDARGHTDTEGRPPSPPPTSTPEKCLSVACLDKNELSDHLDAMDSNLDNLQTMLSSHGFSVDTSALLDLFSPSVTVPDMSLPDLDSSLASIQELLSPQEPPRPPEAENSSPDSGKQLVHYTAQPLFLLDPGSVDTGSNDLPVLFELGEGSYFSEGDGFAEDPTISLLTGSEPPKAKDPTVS
Structure (SMILES),outcome,AC50
NC(N)=NC(N)=NCCc1ccccc1,inactive,
CN1CCc2cccc3c2[C@H]1Cc1ccc(O)c(O)c1-3,inactive,
CCC(=O)OC/C=C(\C)CCC=C(C)C,inactive,
S=c1[nH][nH]c(=S)s1,inactive,
O=C1OC2(c3ccc(O)cc3Oc3cc(O)ccc32)c2ccccc21,inactive,
CC(C)Cc1ccc(C(C)C(=O)O)cc1 (centres undefined),inactive,
NC(=O)c1cnccn1,inactive,
CC1=CC(C)C(C=O)C(C)C1 (centres undefined) (tested in a mixture with another compound),inactive,
CC(C)(C)C1CCC(O)CC1 (centres undefined),inactive,
CCCCOC(=O)C(C)OC(=O)CCC (centres undefined),inactive,
O=C(O)c1ccc(C(=O)O)c(C(=O)O)c1,inactive,
CC(CCO)CC(C)(C)C (centres undefined),inactive,
CCO[Si](CCC#N)(OCC)OCC,inactive,
C=C(C)C(=O)OCCC(C)OC(=O)C(=C)C (centres undefined),inactive,
CC(=O)N(C)C,inactive,
O=c1cc(-c2ccc(O)cc2)oc2cc(O)cc(O)c12,,24.9 µM (active)
CC1=CC(O)CC(C)(C)C1 (centres undefined),inactive,
CCC(=O)OCC=Cc1ccccc1,inactive,
CCCCCCCCCO,inactive,
CC(C)(O)CCc1ccccc1,inactive,
CN(C)CCC=C1c2ccccc2CCc2ccccc21,inactive,
CCOC(=O)COC(=O)c1ccccc1C(=O)OCC,inactive,
O=C(O)CS,inactive,
CC(C)(CO)CO,inactive,
CCCCOCCOCCO,inactive,
Brc1cc(Br)cc(Br)c1,inactive,
CC(C)Cc1ccccc1,inactive,
COc1ccc(OC)cc1,inactive,
CCCC1CCC(=O)CC1,inactive,
N=C1N=C(N)c2ccccc21,inactive,
